Source: PubChem (National Center for Advancing Translational Sciences (NCATS))
This is one part of a sample in which hits are shown more often than they occur.
GAA inh – qHTS Assay for Inhibitors of Human alpha-Glucosidase as a Potential Chaperone Treatment of Pompe Disease; 200,000 compounds, 0.005% hits; AID 1466, 2008; purified human GAA, 4-MU-alpha-glucoside fluorescence; Potency, µM (highest dose often 76.9 µM), actives largely listed as inhibitors
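Human enzyme at 4 nM with 400 uM 4-methylumbelliferyl-alpha-D-pyranoside, citrate/phosphate buffer pH 5.0, 0.005% Tween-20, 20 min at room temperature. Compounds up to 77 uM. 4-MU fluorescence (Ex 365/Em 440) read after NaOH/glycine stop; AC50 from Hill fit.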
GLA inh pH 4.5 – qHTS Assay for Inhibitors of Human alpha-Galactosidase at pH 4.5 | purified enzyme, 4-MU-alpha-Gal fluorescence, pH 4.5 | activity change, negative = inhibition, % at 105 µM | 230,000 tested, under 10 active | Alpha-galactosidase A (Homo sapiens), P06280 | AID 1467, 2008
Target sequence (P06280 whole entry, looked up): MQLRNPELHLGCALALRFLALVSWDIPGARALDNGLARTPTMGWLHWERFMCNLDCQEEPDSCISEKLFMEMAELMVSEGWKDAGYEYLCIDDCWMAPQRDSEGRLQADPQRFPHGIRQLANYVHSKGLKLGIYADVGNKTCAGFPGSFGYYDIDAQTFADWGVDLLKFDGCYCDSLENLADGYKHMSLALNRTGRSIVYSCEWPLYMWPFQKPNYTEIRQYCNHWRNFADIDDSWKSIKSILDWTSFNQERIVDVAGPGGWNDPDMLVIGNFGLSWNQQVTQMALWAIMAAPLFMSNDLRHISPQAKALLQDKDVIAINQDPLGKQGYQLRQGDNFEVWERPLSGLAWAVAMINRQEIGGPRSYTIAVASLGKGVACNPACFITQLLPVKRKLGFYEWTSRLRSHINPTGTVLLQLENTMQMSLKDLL
aGlu spleen mod – qHTS Assay for Inhibitors and Activators of Human alpha-Glucosidase From Spleen Homogenate; human spleen homogenate, 4-MU-alpha-glucoside fluorescence; Potency, µM (doses to about 79.9 µM), hits mostly inhibitors; 240,000 compounds, 0.006% hits; AID 2112, 2009
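Compounds were titrated against alpha-glucosidase in spleen homogenate at pH 5.0, with 1 mM 4-methylumbelliferyl substrate for 40 min at 37 C. Reactions were quenched with pH 10 NaOH/glycine and fluorescence measured.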
GLA spleen mod – qHTS Assay for Inhibitors and Activators of Human alpha-Galactosidase From Spleen Homogenate; human spleen homogenate, 4MU-alpha-Gal fluorescence, 40 min; 240,000 compounds, 0.008% hits; Potency, µM (series often up to 80 µM), actives largely listed as inhibitors
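Inhibition or activation of alpha-galactosidase in human spleen homogenate is scored by 4-MU fluorescence after 40 min at 37C, pH 5.0, with 1 mM substrate. AC50s come from concentration-response fitted to the Hill equation.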
GAA glycogen – qHTS Assay for Inhibitors and Activators of Human alpha-Glucosidase Cleavage of Glycogen; recombinant GAA, glycogen substrate, Amplex Red glucose oxidase fluorescence; 300,000 compounds, 0.38% hits; Potency, µM (series often up to 76.4 µM), hits mostly inhibitors; Lysosomal alpha-glucosidase (Homo sapiens), P10253; AID 2100, 2009;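 also: the screen sought inhibitors and activators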
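Recombinant human enzyme (4 nM); glycogen substrate; 37 C, 40 min, pH 5.0. Readout: coupled glucose oxidase/Amplex Red fluorescence.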
A number is an active result; n = inactive; u = inconclusive; x = no result given; ! = repeats disagree; [ ] = remark or other dose. Calls follow the shape of the dose curve; as a rule, active = well fitted curve in the direction sought with a large enough effect; inconclusive = small, poorly fitted or top-dose-only effect, or another doubt; inactive = no such curve, though single readings can be large; an effect the other way counts as inactive or inconclusive.

SMILES	GAA inh	GLA inh pH 4.5	aGlu spleen mod	GLA spleen mod	GAA glycogen
Nc1ccc(Nc2nc(-c3ccncc3)cs2)cc1	n	n	n	n	14µM
Oc1ccc(-c2nc3ccccn3c2NCc2ccco2)cc1	n	n	n	n	14µM
Clc1cccc(Cl)c1/C=N\Nc1nccs1	n	n	n	n	28µM
Cc1cc(Nc2ccccc2)n(-c2ccccc2)n1	n	n	n	n	12µM
Cc1ccc(/C(O)=C/c2nc3cc(C)ccc3oc2=O)cc1	x	n	n	n	15.8µM
C/C=C/C/C=C/CCC(=O)[C@H]1O[C@H]1C(N)=O	x	x	n	n	x
CC1(C)CN(c2ccccc2)N(C(=O)c2ccc(C#N)cc2)C1=O	n	n	n	n	20µM
COC(=O)c1c(C)nc(C)c(C(=O)OC)c1-c1ccccc1[N+](=O)[O-]	x	x	n	n	x
C(=N\Nc1nc2ccccc2[nH]1)/c1ccccc1	n	n	n	n	u
Cc1cc(=O)oc2cc(NC(=O)[C@H](CCCCN)NC(=O)[C@H](CC3CCCCC3)NC(=O)OCC3c4ccccc4-c4ccccc43)ccc12	x	x	n	n	x
Oc1ccc(/C=N/Nc2ccnc3cc(Cl)ccc23)cc1O	x	n	n	n	45µM
Cc1cc(O)ccc1Nc1nc(-c2cccs2)cs1	n	n	n	n	32µM
CC1(C)C(c2cccs2)=[N+]([O-])C2(CCCCC/C2=N\NC(N)=S)N1O (centres undefined)	n	n	n	n	18µM
Cc1cc(O)ccc1Nc1nc(-c2cccnc2)cs1	x	x	x	x	n
CC(C)C(C(=O)O)N1C(=O)/C(=C/c2ccc(Br)cc2)SC1=S (centres undefined)	x	x	n	n	x
COc1cccc(NC(=O)c2nn(C)c(C(=O)Nc3cccc(OC)c3)c2[N+](=O)[O-])c1	x	x	x	x	n
CC(=O)/C=C(\C)Nc1ccccc1O	x	n	n	n	25µM
CCOc1ccc(NC(=S)NNC(=S)Nc2cccc(C(F)(F)F)c2)cc1	n	n	n	n	u
COc1ccc(NC(=O)C2C3C=CC(C3)C2C(=O)O)cc1 (centres undefined)	x	n	n	n	n
Cc1ccnc(Nc2nc(-c3ccc(O)cc3)cs2)c1	x	x	x	x	n
CCN(C(=O)CN1CCN(c2ccccc2O)CC1)c1c(N)n(Cc2ccccc2)c(=O)[nH]c1=O	n	n	n	n	9.92µM
Cc1[nH]n(-c2ccc(Cl)c(Cl)c2)c(=O)c1CCO	n	n	n	n	22.4µM
CCOc1cccc(CNc2ccc(O)cc2)c1OCc1ccccc1Cl	n	n	n	n	6.3µM
CCN1C(C)=C(C(=O)OC)C(c2ccccc2)N2C(=O)[C@](O)(C(=O)OC)C(c3ccccc3)C(C(C)=O)=C12 (some centres undefined)	x	x	n[17.4 µM]	n[17.5 µM]	x
COc1ccc(Br)cc1CNc1ccc(N2CCOCC2)cc1	x	x	x	x	22.4µM
SMILES	GAA inh	GLA inh pH 4.5	aGlu spleen mod	GLA spleen mod	GAA glycogen
CCN(CC)c1ccc(/C=N/Nc2cccc(C)c2)c(O)c1	n	n	n	n	n
CCN1CCCc2cc(CN(CCN3CCOCC3)C(=O)Nc3ccc(C)c(C)c3)ccc21	n	n	n	n	11µM
Cc1ccc(CNc2nc(C)nc3sc4c(c23)CCC4)cc1	n	n	n	n	n
Nc1cc(C(=O)O)ccc1Nc1ccccc1	u	n	n	n	12µM
CCOc1ccc(Nc2nc(Cc3nnc(SCC(=O)NCc4ccco4)n3CC)cs2)cc1	n	n	n	n	18µM
CCNC(=S)N/N=C(\C)c1ccc2ccccc2c1	n	n	n	n	n
COc1ccc(-c2nnc3n2N=C(c2cc(OC)ccc2OC)CS3)cc1	x	x	n	n	x
